Test results taken from the supplement of paper PMC6555819.

system: LXRb:RXRa (NR concentration 270 nM, RXRa partner concentration 90 nM); assay: PBM binding z-score (relative to random genomic background probes); higher = stronger binding; sequences stand for … in GC…GCGATTGACAGCGTAGAATGAAGG
In short: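 Regression normalization was applied to scanned fluorescence from custom Agilent 4×180K protein-binding microarrays. Before scanning, arrays were incubated 1 h with ligand-free nuclear receptor dimers, and binding was detected with antibodies against each partner (one per run). Binding z-scores use the random background probes as reference.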

Sequence | PBM binding z-score
TCAAGTTGGTCAAAGGTCACACACTCGAAATGCG | 5.56
ACTAGCAGGCCAAGGATCACTCAAGATTAGTCCG | -0.592
ACTTACGGGTCAGCGAGGTTATAGCACGCGTATA | 3.41
TCTATCAGTTGATTAGGGCAACCGAAACAGCGGA | 0.101
CCTTACGGGTCACTCCAGGTTATGGCATCGGAGT | 4.4
CCTTACGGGTCAAGGTTACAGCACGGGTGGTACG | 2.99
CGTCCAAGGTCAAGGTCAGTGACAGAGACTCGAA | 4.71
ATCTCTAGGGAAAGTTCAGTGAAAGATCGATAGA | 0.942
ACAGACAGGTGATGAAGGTAACCCAGGCTATCAT | -0.241
TCATATAGGTAAATGCGAGGTGAAAGTCCGATCT | 0.944
CAAACTAGGTCACAGAGGTCAAAGGCCGTGCGTA | 5.9
CCTAGTTGGTGAGGAGGTCACACACCGGATATGA | 3.19
CCTGCTAGGTCATGGTCAGCTAATCTACAGTATG | 1.83
ATATGTAAGTTACATCCGGGTCATTCAGGCTATG | 2.19
TCTTGTAGATCAGCAGGTTAAGACAGCTGGCCAA | 0.114
TCTGCTAGGTCATTTGGTCAGCTAACGAGCTGCC | 2.03
CCTACTGGGCCACGAAAGGTCAGTGATTCAGTGA | 2.24
CCTACTGGGCCAAGGTCATTTATCAGTCAAAGCA | 3.53
ATATGTAGGTTACATCCGGGTCCTTCAGGCTATG | 0.684
AGAATGAGGTTATACGTAGATTAGGGAAGAAAGT | 1.74

Sequence | PBM binding z-score
CCTAGTTGGTCAAGGTCAGACACGCTATAGGTAC | 2.12
TGATTGAGGTTAAAGATCAGGGAACGTGGCGTCG | 1.85
CCTGCTACGTCAATGGTCAGCTAAAGCAGCTCGC | -0.531
ACTATTAGTTGACTTAGGGCGACCGATACGACGC | -0.0198
ATCTCTAGGTAAACTTCAGTGAAAGATCGATAGA | 0.0821
CTACCAAGGTGAACACGGTCGTTGATTACTATTC | 1.01
ATCTCTAGGTTACCAAGTTCAGTGAATGCCGAAC | 1.47
CCTAGGAGGACAGAAGGTCAGAGCTGTCCGCTTT | 1.11
AGTCAAAGTTCAGGACGAGGTGACGTAAAGCACG | 1.82
CCTACTGGTCCATTCAGAGGTCATTGATCATATG | 3.9
ACTATTAGTTGGCTTAGGGCAACCGATACGACGC | -0.136
TCTGCTAGGTCAACGATGGTGAGCTAATCTGCTA | 1.15
ATATGTAGGTTACATCCGTGTCATTCAGGCTATG | 1.81
ACTATTGGTTGACTTAGGGCAACCGATACGACGC | 0.201
GCTAGCAGGCCATTTGGGTCACGCAATGACGGGC | 0.378
CGTCAAAGTTCAAGGTAACGTATCAGAAAGCAGC | 3.2
CGTCAAAGTTCAACTAAGGTATCGTAAAGCACGC | 4.24
CCTTACGCGTCACTCCAGGTTATAGCATCGGAGT | 1.36
CCTCGGAGGACAGAATGTCAGAGCTGTCCGCTTT | -1.01
CCGACTGGGGCAAAAGGTTACCATAAGCCAGCCC | 1.86
